Pf growth 96h = inhibits malaria parasite growth, 96 h; P. falciparum luciferase reporter growth, 96 h; Potency, µM (doses to about 28.7 µM), actives largely listed as inhibitors; 320,000 compounds, 6.9% hits; AID 504834; active = well fitted inhibition curve with a large enough effect; inconclusive = small, poorly fitted or top-dose-only effect, or another doubt; inactive = no such curve, though single readings can be large or run the other way
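Luminescence readout: decreased luciferase signal marks inhibited growth of reporter-expressing P. falciparum in infected red cells (2% hematocrit, 0.05% parasitemia final), exposed to compound two generations (96 h, 37 C, 5% CO2).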
Pf growth 48h = inhibits P. falciparum growth in the first generation, 48 h; Potency, µM (titrated, usually from 28.7 µM), usual class: inhibitors; 310,000 compounds, 5.9% hits; P. falciparum luciferase growth in erythrocytes, 48 h; active = well fitted inhibition curve with a large enough effect; inconclusive = small, poorly fitted or top-dose-only effect, or another doubt; inactive = no such curve, though single readings can be large or run the other way
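Luciferase-expressing P. falciparum in infected erythrocytes (2% hematocrit, 0.1% parasitemia final) in RPMI 1640/0.5% Albumax were exposed to compound for 48 hours at 37 C, 5% CO2; growth read as luminescence.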
SARS PLpro yeast = blocks SARS-CoV papain-like protease in a yeast assay. S. cerevisiae expressing SARS-CoV PLpro, growth rescue. Potency, µM (series often up to 32.9 µM), hits mostly activators. 330,000 compounds, 0.19% hits. AID 485353; also: nearly all actives have a fitted effect of over 55% in size
NS1 function inh = inhibitors of influenza NS1 protein function | Potency, µM (highest dose often 46.1 µM) | 270,000 compounds, 0.4% hits; also: actives are rising curves; nearly all actives have a fitted effect of over 50% in size
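OD600 was taken as the measure of yeast growth restored by compound in an NS1-expressing S. cerevisiae strain. Cells had been washed out of glucose medium and diluted 1:100 into galactose -URA medium, pH 6.0.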
CHX counter = counter-screen for Shiga toxin inhibitors: cycloheximide protein synthesis inhibition; cell reporter, cycloheximide protein synthesis inhibition counterscreen; max response, %; 300,000 compounds, 12% hits; in the data active = max response mostly above about 13%, no sharp cut-off; inactive = mostly below about 14%; also: read at 38.3 µM for the half of the compounds with a filed dose
Shiga toxin inh = inhibitors of Shiga toxin in Vero cells | Vero cells, Shiga toxin protein synthesis inhibition reporter | 290,000 compounds, 9.2% hits | inhibition, % at 38.7 µM; in the data active = inhibition mostly above about 28%, no sharp cut-off; inactive = mostly below about 43%
Of the large screens only hits and unclear results are named; the others gave an inactive call. Compounds with a hit are over-represented: about 21% of the library has one in this group of screens. Unless noted, calls follow the shape of the full dose curve.

Cc1ccc(/C=C2\SC(=S)N(CCC(=O)NNS(=O)(=O)c3ccc(C)cc3)C2=O)cc1	CHX counter 25
CCC(C)(C)NC(=O)C(c1ccncc1)N(Cc1ccc(C)cc1)C(=O)c1csnn1 (centres undefined)	Pf growth 96h 4.7µM
Cn1c(=O)c2c(nc(NCCNC(=O)c3ccco3)n2Cc2ccc(Cl)cc2Cl)n(C)c1=O	Pf growth 48h inconclusive
COc1ccc(/C=N/NC(=O)c2ccccc2O)cc1Cn1cc([N+](=O)[O-])cn1	CHX counter 24
O=C(Nc1ccc(Cl)cc1C(F)(F)F)c1ccccc1Cl	Pf growth 96h inconclusive, CHX counter 13
O=C(NCCC(=O)N1CCc2ccccc21)c1ccccc1Cl	none
Cc1ccc(Cl)cc1NC(=O)C[n+]1ccc(Cc2ccc([N+](=O)[O-])cc2)cc1	Pf growth 96h 1.85µM, Pf growth 48h inconclusive (no result: NS1 function inh)
CCCn1c(CNc2ccc(Br)cc2)nc2ccccc21	CHX counter 17 (no result: Pf growth 48h)
Cc1ccccc1C(=O)c1cccn1CC(=O)NCCC1=CCCCC1	CHX counter 24.8 (no result: NS1 function inh)
O=C(CCCN1C(=O)/C(=C/c2cccc(Br)c2)SC1=S)NCCCN1CCOCC1	Pf growth 96h 3.3µM, Pf growth 48h inconclusive
Cc1ccc(C(=O)N(C)Cc2nc3ccccc3c(=O)[nH]2)cc1NC(=O)c1ccco1	none (no result: Pf growth 96h, Pf growth 48h, NS1 function inh, CHX counter, Shiga toxin inh)
CCOc1cc(C2NC(=O)c3ccccc3O2)ccc1OC(C)C (centres undefined)	Pf growth 96h inconclusive
COc1cccc(NC(=O)Nc2cc(C)ccc2F)c1	CHX counter 27.3, Shiga toxin inh 95.3
Cc1ccc(/C(C#N)=C\c2cn(C)c3ccccc23)cc1	CHX counter 19, Shiga toxin inh 25 (no result: Pf growth 96h)
CC1(C)CC(NC(=O)c2ccccc2F)CC(C)(C)N1	Pf growth 96h inconclusive
CC1CCN(CC(=O)NCc2ccco2)CC1	none
CCn1c(SCc2nc(-c3ccc(OC)c(OC)c3)no2)nnc1-c1cccs1	Pf growth 96h inconclusive, Pf growth 48h inconclusive, CHX counter 15.4
CC(C)Cn1c(-c2ccc(Br)cc2)c[nH]c1=S	none (no result: NS1 function inh)
CCC(=O)n1nc(-c2cccnc2)nc1NCc1cccs1	none (no result: NS1 function inh)
Cc1nc2ccccc2c(=O)n1NC(=O)c1ccc(C(C)(C)C)cc1	Pf growth 96h inconclusive
CC1Sc2ccc(S(=O)(=O)CCC(=O)NCc3ccccc3)cc2NC1=O (centres undefined)	Pf growth 96h inconclusive
CCN(CC)S(=O)(=O)c1ccc(N2CCCC2)c(NC(=O)Cc2cc(OC)c(OC)c(OC)c2)c1	Pf growth 96h inconclusive, Pf growth 48h 7.38µM
Cc1nc2ccc(NC(=O)c3ccc(S(=O)(=O)N(C)c4ccccc4)cc3)cc2s1	Pf growth 96h inconclusive, Pf growth 48h inconclusive, NS1 function inh inconclusive
CCCCc1ccc(-c2nc(NC(=O)C3C4CCC(O4)C3C(=O)O)sc2C)cc1 (centres undefined)	CHX counter 44.1, Shiga toxin inh 58.2
COc1ccc(N2CC(NC(=O)N3CCN(C(=O)c4ccco4)CC3)CC2=O)cc1OC (centres undefined)	none (no result: NS1 function inh, CHX counter, Shiga toxin inh)
CCNC(=O)c1ccc(NS(=O)(=O)c2ccc3[nH]c(=O)[nH]c3c2)cc1	CHX counter 30, Shiga toxin inh 46
Cc1nnc(SCC(=O)Nc2nccs2)s1	NS1 function inh inconclusive
O=C(OCCCOC(=O)c1ccc(Br)o1)c1ccc(Br)o1	none (no result: NS1 function inh, CHX counter, Shiga toxin inh)
O=C(/C=C/c1cccc(F)c1)OCC(=O)N1CCc2ccccc21	none (no result: Pf growth 96h, Pf growth 48h, NS1 function inh, CHX counter, Shiga toxin inh)
Cc1cccc(CNCc2ccccc2)c1	none
O=C(N/N=C/c1c[nH]c2ccccc12)c1ccc2c(c1)OCCO2	CHX counter 54.7, Shiga toxin inh 93.5
COc1ccc(C(=O)c2coc3c2C(=O)C(=O)c2ccccc2-3)cc1	Pf growth 96h inconclusive, CHX counter 33, Shiga toxin inh 76
O=C(CNC(=O)c1cccs1)c1ccc(Cl)cc1	Pf growth 96h inconclusive, CHX counter 37, Shiga toxin inh 79
COCCCNC(=O)c1c(NC(=O)c2cccs2)sc2c1CCCC2	Pf growth 96h inconclusive
O=C(N/N=C\c1cn[nH]c1-c1ccccc1)c1cccs1	CHX counter 39.8, Shiga toxin inh active
O=C(Nc1cc2c(cc1Cl)OCCCO2)c1ccccc1	CHX counter 31.4, Shiga toxin inh 98.9 (no result: Pf growth 96h)
O=C(NC1CCCCC1)c1ccc2[nH]c(=O)c(=O)[nH]c2c1	none
COc1ccc(NC2c3ccccc3C(=O)N2c2cccnc2)cc1 (centres undefined)	Pf growth 96h 10.4µM, Pf growth 48h inconclusive
COc1ccc2oc(C(=O)Nc3nc4ccccc4[nH]3)c(C)c2c1	Pf growth 96h inconclusive, CHX counter 57, Shiga toxin inh 70
CCOC(=O)/C(C#N)=C\c1ccc(N2CCN(C)CC2)cc1	CHX counter 26
CC(C)(C)OC(=O)NCCCC[C@H](NC(=O)c1[nH]cnc1C(=O)Nc1ccc(Cl)cc1)C(=O)OC(C)(C)C	Pf growth 96h 5.9µM, Pf growth 48h 5.2µM
Cc1c(Cl)cccc1S(=O)(=O)Nc1ccnn1C	none
O=C(NCCSc1c[nH]c2ccccc12)C1CC1	Pf growth 96h inconclusive, SARS PLpro yeast inconclusive
Cc1cc(Cl)ccc1NC(=S)N1CCN(C(=O)c2ccco2)CC1	none
COC(=O)c1ccccc1NC(=O)COc1ccc2c(c1)OCO2	Pf growth 96h inconclusive
COc1ccc(CCNC(=O)c2cnc3ccccc3n2)cc1	CHX counter 14
Cc1cc(C(=O)COC(=O)c2ccc[nH]c2=O)c(C)n1-c1ccccc1F	none
CC[n+]1ccc(/C=C/c2c[nH]c3ccccc23)cc1	Pf growth 96h inconclusive, Pf growth 48h 0.52µM
COc1cccc(OCCNC(=O)c2ccc(C)cc2)c1	CHX counter 26.7, Shiga toxin inh 39.8
O=C(Nc1ccccc1)Nc1cccc(Cl)c1Cl	CHX counter 37, Shiga toxin inh active
O=C(CSC1=Nc2ccccc2C2=NC(CC(=O)NCc3ccco3)C(=O)N12)NCC1CCCO1 (centres undefined)	Pf growth 96h inconclusive, Pf growth 48h inconclusive
COc1cccc(C(=O)CSc2nnc(-c3cccs3)o2)c1	none
CCC1(c2ccc(Cl)cc2)NC(=O)N(CC(=O)N2CCN(C(=O)c3ccco3)CC2)C1=O (centres undefined)	none (no result: Pf growth 96h, Pf growth 48h, NS1 function inh, CHX counter, Shiga toxin inh)
CCn1cnc2c1c(=O)n(CC(=O)NN)c(=O)n2Cc1ccccc1	Pf growth 96h inconclusive (no result: Pf growth 48h)

Assay outcomes from PubChem BioAssay.
